The values below come from ChEMBL document CHEMBL1961873, “Compounds: GSK PKIS; Assays: Nanosyn kinase panel” (2012).

In assay [1] the target is T1, Serine/threonine-protein kinase Nek9 (Homo sapiens) (UniProt Q8TD19).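 Also: each value is a mean percent inhibition of NEK9.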
T1 sequence (whole entry): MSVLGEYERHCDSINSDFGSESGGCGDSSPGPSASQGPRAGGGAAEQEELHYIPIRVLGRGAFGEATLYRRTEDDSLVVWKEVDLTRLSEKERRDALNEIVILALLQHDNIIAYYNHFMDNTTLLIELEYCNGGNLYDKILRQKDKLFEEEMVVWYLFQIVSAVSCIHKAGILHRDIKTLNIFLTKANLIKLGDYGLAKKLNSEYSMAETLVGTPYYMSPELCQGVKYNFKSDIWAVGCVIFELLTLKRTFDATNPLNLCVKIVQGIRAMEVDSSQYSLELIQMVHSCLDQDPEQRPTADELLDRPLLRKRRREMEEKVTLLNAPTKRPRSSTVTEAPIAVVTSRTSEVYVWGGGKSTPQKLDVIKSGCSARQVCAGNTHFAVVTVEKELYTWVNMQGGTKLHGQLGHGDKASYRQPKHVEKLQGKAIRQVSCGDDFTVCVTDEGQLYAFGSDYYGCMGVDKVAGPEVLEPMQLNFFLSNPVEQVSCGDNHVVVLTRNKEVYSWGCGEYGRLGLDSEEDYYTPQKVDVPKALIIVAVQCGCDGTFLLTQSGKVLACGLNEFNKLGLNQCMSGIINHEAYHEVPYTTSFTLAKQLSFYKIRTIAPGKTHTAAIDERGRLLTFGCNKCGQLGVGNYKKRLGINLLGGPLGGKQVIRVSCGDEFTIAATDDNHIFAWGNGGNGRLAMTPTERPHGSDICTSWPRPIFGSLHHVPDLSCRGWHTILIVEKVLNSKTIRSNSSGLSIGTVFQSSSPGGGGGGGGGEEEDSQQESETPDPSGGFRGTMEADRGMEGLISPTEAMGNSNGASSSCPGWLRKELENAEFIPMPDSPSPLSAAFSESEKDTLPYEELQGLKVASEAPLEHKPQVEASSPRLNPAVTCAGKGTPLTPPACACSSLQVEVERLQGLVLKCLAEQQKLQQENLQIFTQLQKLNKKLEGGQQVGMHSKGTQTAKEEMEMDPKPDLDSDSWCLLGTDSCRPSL
The note with it: at 1 µM.

Assay [2] deals with Serine/threonine-protein kinase PLK1 (Homo sapiens) (UniProt P53350). The note with it: at 0.1 µM.
The target is the same in assay [3]. The note with it: at 1 µM.
In assay [4] the target is T2, Dual specificity protein kinase TTK (Homo sapiens) (UniProt P33981).
T2 sequence (whole entry): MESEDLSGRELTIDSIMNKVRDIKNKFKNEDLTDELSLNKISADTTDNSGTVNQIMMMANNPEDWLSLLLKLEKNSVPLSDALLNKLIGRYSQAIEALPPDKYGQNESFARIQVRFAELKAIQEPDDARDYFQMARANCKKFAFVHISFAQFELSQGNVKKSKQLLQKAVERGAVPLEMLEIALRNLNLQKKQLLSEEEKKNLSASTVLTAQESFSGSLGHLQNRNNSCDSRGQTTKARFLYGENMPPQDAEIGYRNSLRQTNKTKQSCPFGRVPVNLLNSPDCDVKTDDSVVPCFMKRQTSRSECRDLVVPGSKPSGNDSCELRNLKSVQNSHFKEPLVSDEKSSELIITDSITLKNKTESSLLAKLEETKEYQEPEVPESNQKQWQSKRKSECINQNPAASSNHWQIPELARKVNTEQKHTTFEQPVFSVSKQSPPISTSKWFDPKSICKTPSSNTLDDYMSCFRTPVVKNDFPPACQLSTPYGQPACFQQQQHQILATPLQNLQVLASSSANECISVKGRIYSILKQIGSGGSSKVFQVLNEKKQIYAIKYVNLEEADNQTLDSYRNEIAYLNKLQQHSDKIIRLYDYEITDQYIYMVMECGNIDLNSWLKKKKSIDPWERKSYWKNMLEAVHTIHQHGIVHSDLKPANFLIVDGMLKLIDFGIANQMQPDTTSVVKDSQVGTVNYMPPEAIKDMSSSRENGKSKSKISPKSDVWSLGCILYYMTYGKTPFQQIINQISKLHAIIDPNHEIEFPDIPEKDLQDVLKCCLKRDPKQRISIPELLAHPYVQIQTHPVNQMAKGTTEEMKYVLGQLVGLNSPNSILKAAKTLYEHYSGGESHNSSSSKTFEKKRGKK
The note with it: at 0.1 µM.

The test system of assay [5] is T3, Receptor-type tyrosine-protein kinase FLT3 (Homo sapiens), P36888 [D835Y].
T3 sequence (whole entry): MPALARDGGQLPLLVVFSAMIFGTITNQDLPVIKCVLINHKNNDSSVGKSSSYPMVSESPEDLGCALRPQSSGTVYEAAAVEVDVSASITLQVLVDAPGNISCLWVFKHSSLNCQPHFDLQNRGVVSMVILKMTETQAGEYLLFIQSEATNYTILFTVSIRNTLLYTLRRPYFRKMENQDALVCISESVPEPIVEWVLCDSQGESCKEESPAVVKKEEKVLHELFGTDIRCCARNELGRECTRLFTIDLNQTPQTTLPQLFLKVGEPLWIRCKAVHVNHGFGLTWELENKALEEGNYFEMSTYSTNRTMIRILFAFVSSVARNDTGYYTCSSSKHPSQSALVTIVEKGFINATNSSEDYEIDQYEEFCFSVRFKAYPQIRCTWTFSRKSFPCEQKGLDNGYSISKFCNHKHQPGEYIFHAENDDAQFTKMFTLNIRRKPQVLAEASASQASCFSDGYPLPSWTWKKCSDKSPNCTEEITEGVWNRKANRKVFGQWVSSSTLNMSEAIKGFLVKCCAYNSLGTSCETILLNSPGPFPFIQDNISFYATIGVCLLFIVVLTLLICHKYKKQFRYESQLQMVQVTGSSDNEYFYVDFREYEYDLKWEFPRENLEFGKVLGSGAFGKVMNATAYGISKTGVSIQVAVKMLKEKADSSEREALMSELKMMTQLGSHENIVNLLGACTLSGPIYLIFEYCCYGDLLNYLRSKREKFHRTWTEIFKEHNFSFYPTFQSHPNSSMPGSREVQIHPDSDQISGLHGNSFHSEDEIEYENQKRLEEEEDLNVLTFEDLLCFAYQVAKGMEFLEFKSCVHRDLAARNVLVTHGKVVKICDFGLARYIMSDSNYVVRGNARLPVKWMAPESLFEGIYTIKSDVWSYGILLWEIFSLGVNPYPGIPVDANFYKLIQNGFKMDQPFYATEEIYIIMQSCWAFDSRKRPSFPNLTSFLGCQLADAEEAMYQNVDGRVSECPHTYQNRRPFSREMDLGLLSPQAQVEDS
The note with it: at 1 µM.

Assay [6] concerns the target Vascular endothelial growth factor receptor 3 (Homo sapiens) (UniProt P35916). The note with it: at 0.1 µM.
Assay [7] has the same target. The note with it: at 1 µM.
In assay [8] the target is Macrophage colony-stimulating factor 1 receptor (Homo sapiens) (UniProt P07333). The note with it: at 0.1 µM.
The target is the same in assay [9]. The note with it: at 1 µM.
Assay [10] addresses Tyrosine-protein kinase Fyn (Homo sapiens) (UniProt P06241). The note with it: at 0.1 µM.
The target is the same in assay [11]. The note with it: at 1 µM.
In assay [12] the target is Tyrosine-protein kinase HCK (Homo sapiens) (UniProt P08631). The note with it: at 0.1 µM.
For assay [13] the target is unchanged. The note with it: at 1 µM.
Assay [14] deals with Insulin-like growth factor 1 receptor (Homo sapiens) (UniProt P08069). The note with it: at 0.1 µM.
Assay [15] shares this target. The note with it: at 1 µM.
Assay [16] addresses Insulin receptor (Homo sapiens) (UniProt P06213). The note with it: at 0.1 µM.
The target is the same in assay [17]. The note with it: at 1 µM.
Assay [18] addresses Insulin receptor-related protein (Homo sapiens) (UniProt P14616). The note with it: at 0.1 µM.
For assay [19] the target is unchanged. The note with it: at 1 µM.
Assay [20] concerns the target T4, Tyrosine-protein kinase ITK/TSK (Homo sapiens) (UniProt Q08881).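 Also: mean percent inhibition of ITK from the GSK PKIS screen.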
T4 sequence (whole entry): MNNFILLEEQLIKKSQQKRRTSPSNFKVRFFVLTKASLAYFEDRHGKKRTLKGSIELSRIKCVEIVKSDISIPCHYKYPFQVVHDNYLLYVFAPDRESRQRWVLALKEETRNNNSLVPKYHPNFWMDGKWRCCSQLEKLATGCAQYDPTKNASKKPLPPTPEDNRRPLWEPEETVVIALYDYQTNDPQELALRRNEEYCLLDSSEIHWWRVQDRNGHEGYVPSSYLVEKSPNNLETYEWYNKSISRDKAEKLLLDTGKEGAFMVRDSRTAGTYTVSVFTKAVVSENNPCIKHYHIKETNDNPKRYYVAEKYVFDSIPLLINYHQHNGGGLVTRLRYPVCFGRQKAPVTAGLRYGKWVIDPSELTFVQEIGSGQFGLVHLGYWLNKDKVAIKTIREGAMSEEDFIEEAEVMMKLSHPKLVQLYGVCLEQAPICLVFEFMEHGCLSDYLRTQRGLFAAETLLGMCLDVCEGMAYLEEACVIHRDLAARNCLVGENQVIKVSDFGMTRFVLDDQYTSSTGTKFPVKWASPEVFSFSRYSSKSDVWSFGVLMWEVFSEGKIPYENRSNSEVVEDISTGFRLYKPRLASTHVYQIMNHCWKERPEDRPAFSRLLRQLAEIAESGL
The note with it: at 0.1 µM.

Chain of Macrophage colony-stimulating factor 1 receptor (Homo sapiens) (P07333 whole entry): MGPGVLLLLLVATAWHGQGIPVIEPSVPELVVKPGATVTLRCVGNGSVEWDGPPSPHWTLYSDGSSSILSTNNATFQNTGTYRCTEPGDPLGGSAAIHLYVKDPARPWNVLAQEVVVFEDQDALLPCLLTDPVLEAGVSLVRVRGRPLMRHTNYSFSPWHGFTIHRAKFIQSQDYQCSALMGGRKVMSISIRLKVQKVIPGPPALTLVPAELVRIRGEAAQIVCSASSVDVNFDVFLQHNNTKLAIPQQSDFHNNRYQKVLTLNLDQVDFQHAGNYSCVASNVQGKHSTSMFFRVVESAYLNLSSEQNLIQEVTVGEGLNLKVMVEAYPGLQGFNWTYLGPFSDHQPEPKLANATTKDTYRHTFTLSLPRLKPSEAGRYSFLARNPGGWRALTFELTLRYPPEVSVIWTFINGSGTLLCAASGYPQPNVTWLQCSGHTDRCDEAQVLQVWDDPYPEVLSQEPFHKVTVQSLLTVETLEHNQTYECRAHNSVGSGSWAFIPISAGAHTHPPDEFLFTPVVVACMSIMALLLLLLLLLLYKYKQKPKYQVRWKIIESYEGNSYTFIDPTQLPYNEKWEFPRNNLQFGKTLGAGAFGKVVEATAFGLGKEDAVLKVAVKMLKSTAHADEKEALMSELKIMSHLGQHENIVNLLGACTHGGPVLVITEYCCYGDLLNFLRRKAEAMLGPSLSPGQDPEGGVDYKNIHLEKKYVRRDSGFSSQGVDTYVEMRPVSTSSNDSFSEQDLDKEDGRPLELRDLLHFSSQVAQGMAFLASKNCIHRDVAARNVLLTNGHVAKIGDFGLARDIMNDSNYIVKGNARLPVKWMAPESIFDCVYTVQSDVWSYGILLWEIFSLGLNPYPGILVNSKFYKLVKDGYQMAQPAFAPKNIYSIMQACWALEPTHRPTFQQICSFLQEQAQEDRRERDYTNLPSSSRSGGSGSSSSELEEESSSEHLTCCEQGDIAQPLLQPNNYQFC
Chain of Insulin receptor (Homo sapiens) (P06213 28-758 limits assumed): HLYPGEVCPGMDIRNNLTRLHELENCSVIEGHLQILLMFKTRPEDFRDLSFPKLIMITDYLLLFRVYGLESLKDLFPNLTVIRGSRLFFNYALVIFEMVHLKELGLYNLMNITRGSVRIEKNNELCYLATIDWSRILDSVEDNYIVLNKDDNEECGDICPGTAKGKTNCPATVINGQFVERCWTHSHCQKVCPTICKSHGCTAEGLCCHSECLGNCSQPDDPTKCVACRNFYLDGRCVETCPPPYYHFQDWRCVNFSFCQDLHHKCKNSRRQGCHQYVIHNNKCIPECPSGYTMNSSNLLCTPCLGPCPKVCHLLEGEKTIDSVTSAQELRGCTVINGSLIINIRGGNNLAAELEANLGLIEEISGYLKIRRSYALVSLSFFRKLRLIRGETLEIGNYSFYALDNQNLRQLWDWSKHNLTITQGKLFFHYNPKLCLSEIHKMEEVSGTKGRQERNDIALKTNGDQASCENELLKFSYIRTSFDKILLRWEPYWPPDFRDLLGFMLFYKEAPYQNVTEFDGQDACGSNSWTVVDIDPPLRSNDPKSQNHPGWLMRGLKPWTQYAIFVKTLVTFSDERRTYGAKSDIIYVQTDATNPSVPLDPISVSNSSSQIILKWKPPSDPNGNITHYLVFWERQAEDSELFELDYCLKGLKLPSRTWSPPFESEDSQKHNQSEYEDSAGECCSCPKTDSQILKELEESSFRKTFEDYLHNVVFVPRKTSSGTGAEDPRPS
Chain of Insulin receptor (Homo sapiens) (P06213 763-1382 limits assumed): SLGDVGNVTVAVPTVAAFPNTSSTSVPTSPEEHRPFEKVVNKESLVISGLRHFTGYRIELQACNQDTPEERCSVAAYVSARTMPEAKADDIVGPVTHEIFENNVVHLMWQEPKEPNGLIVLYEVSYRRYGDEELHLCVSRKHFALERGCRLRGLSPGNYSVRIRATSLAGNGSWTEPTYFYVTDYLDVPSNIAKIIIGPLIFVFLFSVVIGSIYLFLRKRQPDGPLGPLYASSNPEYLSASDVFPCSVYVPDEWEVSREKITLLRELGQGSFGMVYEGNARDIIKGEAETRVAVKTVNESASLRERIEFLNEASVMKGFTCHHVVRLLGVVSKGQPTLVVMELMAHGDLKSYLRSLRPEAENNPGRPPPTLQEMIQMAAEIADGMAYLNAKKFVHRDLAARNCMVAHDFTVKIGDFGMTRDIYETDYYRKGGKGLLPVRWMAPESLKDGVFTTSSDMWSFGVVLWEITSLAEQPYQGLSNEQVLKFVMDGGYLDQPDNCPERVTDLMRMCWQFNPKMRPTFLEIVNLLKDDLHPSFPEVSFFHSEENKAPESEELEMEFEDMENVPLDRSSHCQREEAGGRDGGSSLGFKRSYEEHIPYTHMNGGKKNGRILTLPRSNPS
Chain of Vascular endothelial growth factor receptor 3 (Homo sapiens) (P35916 whole entry): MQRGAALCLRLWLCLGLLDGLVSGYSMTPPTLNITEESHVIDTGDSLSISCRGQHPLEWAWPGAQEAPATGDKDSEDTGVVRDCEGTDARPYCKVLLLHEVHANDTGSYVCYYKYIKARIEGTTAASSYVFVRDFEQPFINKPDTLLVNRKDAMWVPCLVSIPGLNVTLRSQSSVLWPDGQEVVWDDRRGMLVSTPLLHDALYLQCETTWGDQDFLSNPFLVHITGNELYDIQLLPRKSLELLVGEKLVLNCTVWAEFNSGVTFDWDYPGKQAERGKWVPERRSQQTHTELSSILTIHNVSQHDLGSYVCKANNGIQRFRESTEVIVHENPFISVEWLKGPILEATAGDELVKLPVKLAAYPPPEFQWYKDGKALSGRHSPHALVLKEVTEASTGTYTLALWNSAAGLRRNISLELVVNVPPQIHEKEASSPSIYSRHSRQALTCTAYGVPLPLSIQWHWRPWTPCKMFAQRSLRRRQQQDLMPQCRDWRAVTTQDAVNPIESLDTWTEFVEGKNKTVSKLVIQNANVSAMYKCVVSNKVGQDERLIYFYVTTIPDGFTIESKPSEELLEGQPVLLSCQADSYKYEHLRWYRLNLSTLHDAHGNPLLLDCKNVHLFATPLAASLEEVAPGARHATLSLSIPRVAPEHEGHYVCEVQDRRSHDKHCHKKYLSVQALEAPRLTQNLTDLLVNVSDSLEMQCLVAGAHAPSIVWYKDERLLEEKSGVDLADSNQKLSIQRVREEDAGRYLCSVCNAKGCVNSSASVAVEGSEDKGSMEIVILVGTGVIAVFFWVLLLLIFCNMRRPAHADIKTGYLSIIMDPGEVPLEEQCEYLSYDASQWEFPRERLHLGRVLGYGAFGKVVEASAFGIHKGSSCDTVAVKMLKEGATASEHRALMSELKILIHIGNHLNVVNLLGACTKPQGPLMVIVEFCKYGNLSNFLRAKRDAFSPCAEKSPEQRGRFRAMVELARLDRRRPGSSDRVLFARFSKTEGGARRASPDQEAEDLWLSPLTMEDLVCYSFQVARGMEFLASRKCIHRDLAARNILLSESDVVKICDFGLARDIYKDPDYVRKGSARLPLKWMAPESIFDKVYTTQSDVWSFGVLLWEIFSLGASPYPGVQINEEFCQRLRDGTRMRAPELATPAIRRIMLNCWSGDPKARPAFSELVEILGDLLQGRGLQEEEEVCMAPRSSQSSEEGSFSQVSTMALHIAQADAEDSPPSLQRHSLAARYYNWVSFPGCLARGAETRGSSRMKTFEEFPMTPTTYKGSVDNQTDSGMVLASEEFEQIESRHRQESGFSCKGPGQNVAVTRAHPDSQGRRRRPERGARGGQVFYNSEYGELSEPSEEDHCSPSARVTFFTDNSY
Chain of Tyrosine-protein kinase HCK (Homo sapiens) (P08631 2-526 limits assumed): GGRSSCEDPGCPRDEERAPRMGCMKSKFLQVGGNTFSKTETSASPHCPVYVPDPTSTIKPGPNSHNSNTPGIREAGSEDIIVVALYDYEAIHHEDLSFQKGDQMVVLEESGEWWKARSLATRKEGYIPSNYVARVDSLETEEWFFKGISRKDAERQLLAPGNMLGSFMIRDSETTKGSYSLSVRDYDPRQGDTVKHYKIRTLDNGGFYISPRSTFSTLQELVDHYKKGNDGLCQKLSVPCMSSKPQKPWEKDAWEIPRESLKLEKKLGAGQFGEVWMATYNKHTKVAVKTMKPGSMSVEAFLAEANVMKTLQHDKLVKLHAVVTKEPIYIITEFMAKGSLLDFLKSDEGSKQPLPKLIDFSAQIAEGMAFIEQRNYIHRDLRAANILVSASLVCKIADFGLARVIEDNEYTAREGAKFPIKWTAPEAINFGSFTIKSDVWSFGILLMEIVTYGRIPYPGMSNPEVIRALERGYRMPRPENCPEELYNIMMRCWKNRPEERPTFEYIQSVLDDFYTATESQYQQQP
Chain of Tyrosine-protein kinase Fyn (Homo sapiens) (P06241 2-537 limits assumed): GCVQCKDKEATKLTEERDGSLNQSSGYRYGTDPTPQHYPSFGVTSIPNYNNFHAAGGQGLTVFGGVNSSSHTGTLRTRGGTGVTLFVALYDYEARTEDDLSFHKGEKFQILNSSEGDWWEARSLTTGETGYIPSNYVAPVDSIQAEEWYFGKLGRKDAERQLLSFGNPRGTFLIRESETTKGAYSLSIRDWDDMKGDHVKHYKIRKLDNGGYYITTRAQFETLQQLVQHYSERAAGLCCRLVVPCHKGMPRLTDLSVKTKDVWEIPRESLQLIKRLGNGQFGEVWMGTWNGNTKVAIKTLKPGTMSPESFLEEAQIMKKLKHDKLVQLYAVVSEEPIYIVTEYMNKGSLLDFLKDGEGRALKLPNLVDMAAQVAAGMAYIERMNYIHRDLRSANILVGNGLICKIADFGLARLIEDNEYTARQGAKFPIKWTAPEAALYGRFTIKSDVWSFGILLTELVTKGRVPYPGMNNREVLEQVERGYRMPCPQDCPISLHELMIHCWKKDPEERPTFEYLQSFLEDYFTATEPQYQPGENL

Consider `NS(=O)(=O)c1ccc(N/N=C2\C(=O)Nc3ccc(C(=O)NCc4ccncc4)cc32)cc1`, for which the inhibition (commonly the drop in the measured response relative to a control, in per cent) was 9.05% in [1]; 3.77% in assay [2]; 2.52% in assay [3]; 37.6% in assay [4]; 34.3% in [5]; 16.7% in [6]. Besides, the inhibition in assay [7] was determined as 48.7%; in [8], 3.12%; in assay [9], 8.74%; in [10] it was 9.13%; in assay [11] it was 50.9%; in assay [12] it was 5.39%. Also, the inhibition in [13] stood at 16.3%; in assay [14] it was 10.1%; in assay [15], 9.32%; in [16] it was 1.24%; in assay [17], 3.32%; in assay [18] it was 2.61%. For the same compound, the figures for the inhibition in assay [19] and in [20] were 2.45% and 0.99%, respectively.
Take `NS(=O)(=O)c1ccc(N/N=C2\C(=O)Nc3cccc(CCc4ccncc4)c32)cc1`: the inhibition in assay [1] was -6.07%; in assay [2] it was -0.07%; in assay [3] it was 1.59%; in assay [4] it was 20.8%; in [5], 64%; in [6], 30.1%. Moreover, the inhibition in assay [7] was 47.9%; in assay [8], 39.9%; in [9], 46.2%; in [10] it was 2.64%; in assay [11] it was 4.54%; in assay [12], 2.52%. Besides, the inhibition in assay [13] is 6.49%; in assay [14] it was 1.21%; in assay [15] it was 1.06%; in [16], 4.32%; in assay [17], 5.06%; in assay [18] it was -0.57%. The inhibition in [19] came out at 0.48%; in assay [20], 0.79%.
On to `O=C(O[C@H]1CN[C@H](C#Cc2cc3ncnc(Nc4ccc5c(cnn5Cc5ccccc5)c4)c3s2)C1)N1CCOCC1`, for which the inhibition was -0.45% in [1]; -1.27% in [2]; 1.79% in [3]; 5.51% in [4]; 2.81% in assay [5]; 1.1% in assay [6]. The inhibition was 1.5% in assay [7]; -6.02% in assay [8]; 4.04% in assay [9]; 1.79% in [10]; 8.19% in assay [11]; -0.73% in assay [12]. Besides, the inhibition in assay [13] was 3.3%; in [14] it was -2.85%; in assay [15], -0.43%; in [16], 2.89%; in assay [17], 1.79%; in assay [18], -1.64%. The inhibition in assay [19] was -2.28%; in [20] it was -1.11%.
For the compound `O=C(O[C@H]1CN[C@H](C#Cc2cc3ncnc(Nc4ccc5c(ccn5Cc5cc(F)ccc5F)c4)c3s2)C1)N1CCOCC1`, the inhibition was 12.3% in assay [1]; 4.51% in [2]; 10.8% in [3]; 11% in assay [4]; -1.27% in assay [5]; 4.34% in [6]. For the same compound, the inhibition in assay [7] came to 4.77%; in assay [8], 2.09%; in [9] it was 15.5%; in assay [10], 4.48%; in assay [11] it was 0.77%; in assay [12], 4.89%. Besides, the inhibition was found to be 8.93% in assay [13]; 2.56% in [14]; 2.8% in [15]; 6.64% in [16]; 2.68% in assay [17]; 1.67% in [18]. Besides, the inhibition in assay [19] is 2.01%; in assay [20] it was 1.67%.
Consider `Cc1c2ccc(N(C)c3ccnc(Nc4cccc(S(N)(=O)=O)c4)n3)cc2nn1C`, for which the inhibition in [1] amounted to 6.19%; in assay [2] it was 3.29%; in assay [3], 3.99%; in assay [4] it was 8.91%; in assay [5], 13.8%; in assay [6] it was 58.8%. Moreover, the inhibition in assay [7] was determined as 93.8%; in [8], 78.4%; in [9], 91.7%; in assay [10], 13.8%; in assay [11], 60.5%; in assay [12], 31.2%. Further, the inhibition in [13] is 73.8%; in [14], -4.22%; in [15], 13.1%; in assay [16], 7.68%; in assay [17], 18.7%; in [18], 2.78%. Moreover, the values for the inhibition in [19] and in [20] were 2.81% and -1.73%, respectively.
With `CNC(=O)c1ncccc1Nc1nc(Nc2cc3c(cc2OC)CCCN3C(=O)CN(C)C)nc2[nH]ccc12`, the inhibition was 8.8% in [1]; 79.8% in assay [2]; 92.8% in assay [3]; 12.8% in assay [4]; 2.75% in assay [5]; 2.84% in assay [6]. The inhibition was 2.27% in [7]; 7.05% in assay [8]; 3.9% in [9]; 1.75% in [10]; 2.48% in [11]; 5.56% in assay [12]. Moreover, the inhibition in [13] worked out at 8.62%; in assay [14], 97%; in assay [15], 97.9%; in [16], 100%; in assay [17] it was 98.1%; in [18], 78.2%. The inhibition is 94.3% in assay [19] and 1.95% in assay [20].
